Assay outcomes as filed in PubChem.
An excerpt weighted towards active compounds, which were near 3.7% of everything screened.
HTT-AS promoter – activates huntingtin-antisense promoter activity. HEK293 HTT-AS promoter firefly luciferase reporter, 24 h; response scale: percent change from vehicle, -100% = no light. Potency, µM (series often up to 57.5 µM), without a hit: top-dose activity change, positive = activation, actives largely listed as activators. 48,000 tested, 0.24% active; also: potency is read from the fitted curve at half-maximal effect; nearly all actives have a fitted effect of over 55% in size
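Luminescence was read after Dual-Glo reagent and a 10 min room-temperature incubation. Values were normalized to vehicle (0% activity) and zero RLU (-100% activity). Reporter HEK293 cells had been exposed to compounds (up to 57.5 uM final) for 24 h.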
HTT promoter inh – HTT promoter inhibition; HEK293 HTT promoter firefly luciferase reporter, 24 h; Potency, µM (doses to about 57.5 µM), for inactives: top-dose activity change, negative = inhibition, hits mostly inhibitors; 48,000 tested, 0.93% active; AID 1508623; also: potency is read from the fitted curve at half-maximal effect; nearly all actives have a fitted effect of over 50% in size
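Quantitative HTS used concentration series of up to 57.5 uM final on HEK293 luciferase reporter cells, 24 h at 37 degrees C. Readout was Dual-Glo firefly luminescence.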
DRV1 agonist – activates human resolvin D1 receptor GPR32; O75388; CHO-K1 GPR32 beta-arrestin PathHunter luminescence, 90 min; zero percent set by DMSO-only wells; activation, % at 76.9 µM; 48,000 tested, 2.5% active; AID 1346428;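 active = activation of at least 60% and not above a set upper limit, about 1 call in 100 departs from these limits; inconclusive = activation of 40% to 60%, or above that upper limit; inactive = activation under 40%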; also: 0% is about no effect
Target sequence (O75388 whole entry, looked up): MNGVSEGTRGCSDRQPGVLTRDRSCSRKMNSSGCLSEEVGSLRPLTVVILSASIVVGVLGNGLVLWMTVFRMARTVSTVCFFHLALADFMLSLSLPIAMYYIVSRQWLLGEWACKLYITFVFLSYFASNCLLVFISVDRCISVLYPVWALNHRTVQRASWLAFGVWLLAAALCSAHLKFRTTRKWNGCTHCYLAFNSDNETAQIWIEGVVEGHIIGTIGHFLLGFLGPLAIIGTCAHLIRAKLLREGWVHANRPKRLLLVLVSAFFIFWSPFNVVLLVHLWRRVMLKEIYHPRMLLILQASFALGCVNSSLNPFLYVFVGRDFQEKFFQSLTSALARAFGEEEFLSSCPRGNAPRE
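Luminescent readout of beta-Gal complementation quantifies ligand-induced beta-arrestin association with GPR32 in CHO-K1 cells; 90 min compound incubation at 37 °C, detection 1 h at room temperature.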
An asterisk follows results filed as active; ? = inconclusive; / = no result shown; [ ] = another dose, or the depositor's remark. Unless noted, calls follow the shape of the dose curve; as a rule, active = well fitted curve in the direction sought with a large enough effect; inconclusive = small, poorly fitted or top-dose-only effect, or another doubt; inactive = no such curve, though single readings can be large; an effect the other way counts as inactive or inconclusive.

SMILES	HTT-AS promoter	HTT promoter inh	DRV1 agonist
COc1cc(OC)c(NC(=O)c2c(C)nn(-c3ccc(C)cc3)c2-n2cccc2)cc1Cl	-8%	-8%	-9
COc1cc(C(C)C)c(Oc2cnc(NC(CO)CO)nc2N)cc1I	-13%	-11%	/
Cc1ccc(C(=O)Nc2c(C)nc3ccccn3c2=O)cc1C	?	52%	-3
CCCS(=O)(=O)c1c(S(=O)(=O)CCC)c2cc(C(C)(C)C)ccn2c1C(=O)c1ccccc1	-84%	25µM*	-17
O=C(O)c1ccccc1NCCc1ccccc1	48%	19%	-34
COc1cc(NC(=O)CN(C)S(=O)(=O)c2ccc3[nH]c4c(c3c2)CCCC4)cc(OC)c1OC	-24%	0%	105*
O=C1N(Cc2ccccc2)c2ccccc2C1(O)c1c[nH]c2ccccc12 (configuration not stated)	-16%	-20%	?
Cc1nc2nncn2c(NCc2ccc(F)cc2)c1C	-85%	?	44
Cc1cnc(NC(=O)Nc2cc(Br)c(C)cc2OC[C@@H]2CNCCO2)cn1	-25%	-28%	/
COc1ccc(-n2nc(CCC(=O)N(C)O)cc2-c2ccc(Cl)cc2)cc1	-1%	-13%	?
CC(=O)c1cc(-c2ccc(F)cc2)n(CCC(=O)NCc2ccccc2C)c1C	/	/	-10
Cc1ccc(CCNC(=O)CCn2nc(-c3ccc(Cl)cc3)ccc2=O)cc1	-29%	-19%	32
COc1cccc(CNc2nccn(-c3cc(C)cc(C)c3)c2=O)c1	-25%	?	63*
O=C(NCCc1ccccc1Cl)c1ccc2c(=O)n(-c3ccccc3)c(=O)[nH]c2c1	-34%	?	40
O=C(NC1CC1)c1cccc(-c2ccc3c(NC(=O)C4CC4)n[nH]c3c2)c1	-27%	?	/
CCCCOC(=O)c1cccc(NC(=O)c2cc3ccccc3o2)c1	-52%	10µM*	19
CC(=O)CC/C=C(\C)CC/C=C(\C)CC/C=C(\C)CCC=C(C)C	-1%	-1%	31
CNC(=O)c1ccc(Nc2cc(Nc3ccccc3S(=O)(=O)C(C)C)c3cc[nH]c3n2)nc1	-37%	-17%	/
N#Cc1c(C(F)(F)F)cc(-c2cccs2)nc1SCC(=O)Nc1cccc(C(F)(F)F)c1	-48%	-38%	2
O=C(Nc1ccc(F)cc1)C1CCCN(c2ncnc3c2nc2n3CCCCC2)C1 (configuration not stated)	-22%	?	-6
Cc1cnc(-c2cnc(NCCNc3ccc(C#N)cn3)nc2-c2ccc(Cl)cc2Cl)[nH]1	-21%	-22%	/
N[C@H](C(=O)O)c1ccc(O)cc1	-2%[25.1 µM]	0%[25.2 µM]	5
CN(Cc1cc(Br)cc(Br)c1N)C1CCCCC1	2%	1%	95*
CCc1ccc(-c2nc(CSCC(=O)NCc3ccc(C)cc3)c(C)o2)cc1	-58%	?	-26
CCC(C)NC(=O)c1cc(Sc2cccc(Cl)c2)nc2ccccc12 (configuration not stated)	-18%	?	20
SMILES	HTT-AS promoter	HTT promoter inh	DRV1 agonist
Cc1cccc(OCC(=O)Nc2ccc3nc(Nc4cccc(Cl)c4)cc(C)c3c2)c1	-33%	-26%	103*
NC(=O)C1CCN(c2ncnc3c2cnn3-c2cccc(Cl)c2)CC1	-59%	4.5µM*	11
Nc1ccc(C(=O)Nc2cccc(-c3nc(N4CCOCC4)c4oc5ncccc5c4n3)c2)cn1	-28%	?	/
O=C(CCc1ccccc1)NCCc1csc(-c2cccc(F)c2)n1	-12%	-26%	85*
O=C(CSc1nnc(-c2ccc(Cl)cc2)o1)Nc1ccc(F)cc1	?	67%	-20
COc1ccc(OC)c(NC(=O)CN(C)S(=O)(=O)c2ccc3[nH]c4c(c3c2)CCCC4)c1	-29%	-16%	0
CC1(O)CC(c2nc(-c3ccc4ccc(-c5ccccc5)nc4c3)c3c(N)nccn23)C1 (configuration not stated)	-21%	?	/
Cc1ccc(C(=O)NCC(c2ccc3c(c2)OCO3)N2CCN(c3ccc(F)cc3)CC2)cc1 (configuration not stated)	-40%	22µM*	-32
CCN(CC)S(=O)(=O)c1ccc2nc(NC(=O)c3ccccc3OC)sc2c1	-31%	-32%	-25
COc1ccc(NC(=O)CSc2nc(-c3ccco3)cc(C(F)(F)F)n2)cc1OC	-91%	2.2µM*	20
COC(=O)c1ccc(C2Nc3c(C)cc(C)cc3C3C=CCC32)cc1 (configuration not stated)	-10%	-6%	79*
CCOc1ccc(NS(=O)(=O)c2ccc3[nH]cc(C(=O)NC4CCCC4)c(=O)c3c2)cc1	-37%	-24%	?
Cc1ccc(-c2cc3ncc4c(n3n2)-c2ccccc2OC4)cc1	?	41%	-2
COc1ccc(OCc2nc(-c3ccc(-n4cccc4)cc3)no2)cc1	-7%	5%	117*
CN(C1CCCCC1)S(=O)(=O)c1ccc(C(=O)Nc2sc3c(c2C(N)=O)CC(C)(C)NC3(C)C)cc1	-8%	-20%	118*
Cc1ccc(C(=O)Nc2ccc(CN3CCN(C)CC3)c(C(F)(F)F)c2)cc1C#Cc1cnc2cccnn12	-22%	?	/
COc1ccc(/C(C)=C/C(=O)O)c(OC)c1	3%	4%	-6
COC(c1ccccc1)(c1ccccc1)[C@H](Oc1nc(C)cc(C)n1)C(=O)O	-2%	5%	-2
Cc1ccc(C(=O)Nc2ccc(-c3nc4ccccc4s3)cc2C)cc1C	?	45%	21
COc1cccc(C(=O)NCC(c2ccc3c(c2)OCO3)N2CCOCC2)c1 (configuration not stated)	-14%	-5%	-20
Cc1ccc(C)c(Nc2nn3c(=O)c4cc5c(cc4nc3s2)OCO5)c1	14%	15%	63*
O=C(c1cc(F)cc(F)c1)N1CCC(c2nc(-c3ccc(S(=O)(=O)N4CCCC4)cc3)no2)CC1	-12%	-2%	-3
